Screen size: about 360,000 compounds; about 11,000 (3.1%) were called active. Inconclusive results (about 4%) are left out. Shown is part of a subset that was picked to be rich in actives. A number with no mark means an inactive call. The call rests on the fitted dose curve; in most records, active means well fitted inhibition curve with a large enough effect; inconclusive means small, poorly fitted or top-dose-only effect; inactive means no such curve, though single readings can be large or run the other way.
biological target: Schistosoma mansoni thioredoxin glutathione reductase (TGR) (UniProt Q962Y6); test: qHTS Assay for the Inhibitors of Schistosoma Mansoni Peroxiredoxins; conditions: purified TGR, DTNB reduction, TNB absorbance 405 nm; series mostly up to 114 µM; activity change, negative = inhibition: at the top concentration; further: nearly all actives have a fitted effect of over 60% in size
Outline: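 Kinetic colorimetric format: TGR-catalysed, NADPH-driven DTNB reduction monitored via TNB absorbance. Enzyme dispensed at 20 nM; compound exposure 15 min at room temperature before reaction start.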
On the % scale 0 is the no-effect control and ±100 the full control effect; potency means the concentration at half of the fitted maximal effect.

`COc1ccccc1CN1CCNC(=O)C1CC(=O)N(C)CC1CCOCC1` (configuration not stated) was tested, and the Potency was 50.1 µM (active).
With `CN(Cc1cccc2ncccc12)C(=O)CC1C(=O)NCCN1Cc1ccc(F)cc1` (configuration not stated) the Potency was 35.5 µM (active).
For `COc1ccc(C(=O)NCC(=O)N/N=C/c2ccc([N+](=O)[O-])o2)cc1OC`, the Potency was 17.8 µM (active).
With `Oc1c(C=Nc2cccc3nsnc23)ccc2ccccc12` the Potency was 7.94 µM (active).
In the case of `COCCCn1c(CCC(=O)O)ccc1-c1ccc(F)cc1`, the Potency is reported as 44.7 µM (active).
With `Cc1cc(Cl)ccc1N1C(=O)CC(SCCC(=O)O)C1=O` (configuration not stated) the Potency was 39.8 µM (active).
`O=C(NCc1ccco1)C(=O)c1cn(CC(=O)N2CCCCCC2)c2ccccc12` was tested, and the Potency was 31.6 µM (active).
In the case of `NC(=O)CC[C@@H]1NC(=O)[C@@H]2CCCN2C(=O)c2cc([N+](=O)[O-])cc(F)c2NCCC[C@@H](C(N)=O)NC1=O`, the Potency is reported as 44.7 µM (active).
With `CCCc1cc(=S)n2c([nH]c3ccccc32)c1C#N` the Potency was 0.631 µM (active).
With `CCOC(=O)C1CCCN(C(=O)c2ccc(CS(=O)(=O)c3ccc(Br)cc3)o2)C1` (configuration not stated) the Potency was 20 µM (active).

First: C=CCC1(CC=C)CCCN1C(=O)CC1C(=O)NCCN1Cc1ccccc1OC (configuration not stated)
Second: CCCOC(=O)CC1C(=O)NCCN1Cc1ccc(F)cc1 (configuration not stated)
The “activity change, negative = inhibition” value of the first is higher: 5.08% for the first, 0% for the second.

Compared with `Cc1cnc(CN(C)C(=O)CC2C(=O)NCCN2Cc2cccc(F)c2F)[nH]1` (configuration not stated), `Cc1ccc(CN2CCNC(=O)C2CC(=O)NCc2csc(C(C)C)n2)cc1` (configuration not stated) is lower in “activity change, negative = inhibition” value: -24.1% for the first, -32.4% for the second.

Compared with `CCc1ccc2ncc3c(-c4ccc(C)cc4)nn(CC(=O)NCc4ccccc4)c3c2c1`, `CC(C)c1ccc(NC(=O)Cn2nnc(C(=O)NCCc3ccccc3)c2N)cc1` is higher in “activity change, negative = inhibition” value: -0.883% for the first, 0.776% for the second.

Compared with `Cc1nn(C)c2c1c(C(F)(F)F)cc(=O)n2C(C)C(=O)NCc1ccc(Cl)cc1` (configuration not stated), `O=C(Cn1c(-c2cccs2)cc2ccccc21)NCCc1ccc(Cl)cc1` is higher in “activity change, negative = inhibition” value: -2.62% for the first, -1.12% for the second.

Going from `COc1ccccc1OCCNC(=O)c1cc([N+](=O)[O-])cc([N+](=O)[O-])c1` to `COc1cc(CC(=O)N/N=C/c2ccccc2)c([N+](=O)[O-])cc1OC`, the “activity change, negative = inhibition” value rises from -14.8% to -4.34%.

Compared with `CC(C)(C)c1ccc(S(=O)(=O)N2CCN(C(=O)c3cc(-c4ccc(Br)cc4)n[nH]3)CC2)cc1`, `COc1ccc(N2CCN(S(=O)(=O)c3ccc(-c4coc(C)n4)cc3)CC2)cc1` is lower in “activity change, negative = inhibition” value: 2.88% for the first, -15.6% for the second.

Going from `O=C(C1CCCN(S(=O)(=O)c2cccc3nonc23)C1)N1CCN(c2ccccc2F)CC1` (configuration not stated) to `CCOC(=O)C1CCCN(C(=O)c2cccc(S(=O)(=O)N3CCOCC3)c2)C1` (configuration not stated), the “activity change, negative = inhibition” value rises from -12.4% to -2.13%.

Going from `CCC(=O)N1CCc2cc(Br)cc(S(=O)(=O)Nc3ccc(C)cc3C)c21` to `Cc1ccc2c(c1)N(C(=O)Nc1ccc(Br)cc1F)CCO2`, the “activity change, negative = inhibition” value rises from 6.97% to 12.1%.

Going from `CCc1ccc(S(=O)(=O)n2ccnc2)cc1` to `COCC(C)NS(=O)(=O)c1ccc(N2CCCCS2(=O)=O)cc1` (configuration not stated), the “activity change, negative = inhibition” value falls from 7.8% to 0.108%.

Compared with `COCCCNC(=O)C1CC(=O)N(CCc2ccc(F)cc2)C1` (configuration not stated), `O=C(CSC1CC(=O)N(CCc2ccccc2)C1=O)Nc1ccc(Cl)cc1` (configuration not stated) is higher in “activity change, negative = inhibition” value: -14.2% for the first, -3.43% for the second.

Going from `O=C(O)CCCn1c(=O)c2cccn2c2ccc(F)cc21` to `CCC1Oc2ccc(Cl)cc2N(CC(=O)O)C1=O` (configuration not stated), the “activity change, negative = inhibition” value rises from -2.82% to 0.128%.

Going from `CCOC(=O)C1CCCN(CC(=O)Nc2cc(C)c3c(=O)oc4ccccc4c3n2)C1` (configuration not stated) to `CCOC(=O)C1CCCN(C(=O)c2cncc(Br)c2)C1` (configuration not stated), the “activity change, negative = inhibition” value falls from 3.8% to -2.66%.

Going from `COc1ccc(N2CCN(C(=O)c3c(C)oc4nc(C)nc(N5CCCC5)c34)CC2)cc1` to `COc1ccc(C(=O)N2CCC(c3nc4ccccc4o3)CC2)cc1`, the “activity change, negative = inhibition” value rises from -2.25% to 0.203%.

Going from `Cc1ccc(CNC(=O)C(=O)c2cn(CC(=O)N3CCCC3)c3ccccc23)cc1` to `Cc1ccc(CNC(=O)C(=O)c2cn(CC(=O)N3CCOCC3)c3ccccc23)cc1`, the “activity change, negative = inhibition” value falls from -1.65% to -17%.

Compared with `CC1CCN(C(=O)Cn2c(=O)n(-c3ccc(Cl)cc3)c(=O)c3c4c(sc32)CCC4)CC1`, `O=C(c1ccc2c(c1)N(Cc1ccccc1)C(=O)c1ccccc1S2(=O)=O)N1CCC(Cc2ccccc2)CC1` is higher in “activity change, negative = inhibition” value: -2.87% for the first, 9.31% for the second.

Compared with `Cc1cc(C)c2oc(C(=O)Nc3c(C(=O)Nc4ccccc4)oc4ccccc34)cc(=O)c2c1`, `COc1ccc(-c2cn3c(C)c(C(=O)Nc4cc(C)cc(C)c4)sc3n2)cc1` is higher in “activity change, negative = inhibition” value: -0.605% for the first, -0.43% for the second.

Going from `NC(=O)CC[C@@H]1NC(=O)[C@H](CO)NC(=O)c2cc([N+](=O)[O-])cc(I)c2NCC[C@@H](C(N)=O)NC1=O` to `C[C@@H]1NC(=O)c2cc([N+](=O)[O-])cc(F)c2NCCC[C@@H](C(N)=O)NC(=O)[C@H](CC(N)=O)NC1=O`, the “activity change, negative = inhibition” value rises from -32.7% to -21.9%.

First: Cc1cccc(CC(=O)Nc2cccc(-c3cn4cccnc4n3)c2)c1
Second: CN(C)Cc1c(C#N)c2ccccc2n1C
The “activity change, negative = inhibition” value of the first is higher: 8.23% for the first, 3.62% for the second.

In the case of `CC(C)CN1CCNC(=O)C1CC(=O)N(C)CC1CCOCC1` (configuration not stated), the “activity change, negative = inhibition” value is reported as -22.3% [at 57.1 µM].

From PubChem BioAssay AID485364 (National Center for Advancing Translational Sciences (NCATS), 2010)
